# In PMC4336329 (PLoS ONE, 2015):
# About 2,200 (0.71%) of roughly 310,000 compounds showed an effect of 50% or more. Effects have a minus sign here. The full list was thinned out, with strong results kept by preference.
# Target: human ether-à-go-go-related gene (hERG) potassium channel (human, UniProt Q12809)
# Experiment: primary screen, population patch clamp on CHO cells stably expressing hERG; higher = less effect of the substance
# human ether-à-go-go-related gene (hERG) potassium channel, sequence (Q12809 whole entry, looked up): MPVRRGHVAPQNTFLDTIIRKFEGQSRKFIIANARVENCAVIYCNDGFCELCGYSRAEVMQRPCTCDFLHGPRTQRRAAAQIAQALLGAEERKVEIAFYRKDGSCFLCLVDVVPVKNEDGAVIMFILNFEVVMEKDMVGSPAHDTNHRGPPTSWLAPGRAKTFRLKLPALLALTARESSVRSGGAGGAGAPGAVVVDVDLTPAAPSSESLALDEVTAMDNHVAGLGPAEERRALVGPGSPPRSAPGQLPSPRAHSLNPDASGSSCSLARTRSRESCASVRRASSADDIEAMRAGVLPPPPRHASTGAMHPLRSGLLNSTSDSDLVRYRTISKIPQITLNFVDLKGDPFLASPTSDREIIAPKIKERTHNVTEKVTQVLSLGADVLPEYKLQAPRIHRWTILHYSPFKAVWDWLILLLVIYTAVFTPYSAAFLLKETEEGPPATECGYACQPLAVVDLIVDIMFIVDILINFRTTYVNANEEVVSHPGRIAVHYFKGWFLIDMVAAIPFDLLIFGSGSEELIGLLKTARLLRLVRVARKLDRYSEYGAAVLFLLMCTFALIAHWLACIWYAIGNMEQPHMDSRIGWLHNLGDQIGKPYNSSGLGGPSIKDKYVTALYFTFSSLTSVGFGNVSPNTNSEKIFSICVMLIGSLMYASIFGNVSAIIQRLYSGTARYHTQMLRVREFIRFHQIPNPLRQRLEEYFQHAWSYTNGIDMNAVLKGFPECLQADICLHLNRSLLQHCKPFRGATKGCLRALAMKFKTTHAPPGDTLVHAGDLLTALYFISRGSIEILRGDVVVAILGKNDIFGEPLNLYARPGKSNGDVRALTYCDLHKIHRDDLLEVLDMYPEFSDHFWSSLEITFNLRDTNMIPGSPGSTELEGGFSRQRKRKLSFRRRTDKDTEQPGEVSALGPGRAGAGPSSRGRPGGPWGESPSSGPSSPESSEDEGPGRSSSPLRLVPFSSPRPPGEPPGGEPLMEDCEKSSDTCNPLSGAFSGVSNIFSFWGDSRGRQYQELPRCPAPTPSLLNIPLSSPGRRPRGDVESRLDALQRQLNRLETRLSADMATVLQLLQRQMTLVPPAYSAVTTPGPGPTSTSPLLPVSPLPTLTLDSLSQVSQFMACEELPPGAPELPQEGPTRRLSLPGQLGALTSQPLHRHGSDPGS
row,Compound,"hERG current change (%, negative = inhibition) at 1uM [%]"
1,Cc1cc(OCCN2CCCCCC2)ccc1[N+](=O)[O-].O=C(O)C(=O)O,-12.8
2,O=C(O)C(=O)O.O=C(c1ccc([N+](=O)[O-])cc1)N1CCN(Cc2ccccc2[N+](=O)[O-])CC1,-70.1
3,CCO/C=C/C(O)(CNC(=O)COc1ccccc1F)C(F)(F)F (stereo not drawn),19.8
4,O=C(c1ccco1)N1CCN(C(=O)c2ccc(-c3cccc(C(F)(F)F)c3)o2)CC1,-63.5
5,CCOC(=O)CNc1c(-c2ccc(O)cc2)nc2ccc(Cl)cn12.Cl,-13.3
6,COc1cc(C(=O)NC2Cc3ccccc3C2)ccc1OC1CCN(C(C)=O)CC1,9.82
7,CCOCCn1c(SC(C)C(C)=O)nc2c1c(=O)[nH]c(=O)n2C (stereo not drawn),-0.132
8,CSc1ccc(CN(C)CC(=O)NCc2ccc(F)cc2)cc1,-19.3
9,O=C1c2ccccc2C(=O)N1CCCc1nc(-c2ccccn2)no1,-4.38
10,COc1ccc(/C=C/CN2CCN(CC(C)C)C(CCO)C2)cc1 (stereo not drawn),-0.433
11,COc1cc(OC)cc(C(=O)NCCCn2ccnc2)c1,18.8
12,O=C(O)CSc1nnc(SCc2cccc3ccccc23)s1,6.81
13,O=C(Nc1ccccc1N1CCN(C(=O)c2ccc(Cl)cc2)CC1)c1ccc2c(c1)OCO2,-5.35
14,COc1ccccc1N1CCN(C(=O)c2cc(=O)c3ccc(C)cc3o2)CC1,1.21
15,CCCCCC(=O)N1CCN(CCN=CC2=C(O)CC(c3ccc(OC)cc3)CC2=O)CC1 (stereo not drawn),-54.5
16,CN(C)C(=S)Nc1ccc(Br)cc1Cl,7.39
17,CCOc1ccc(CCNC(=O)c2ccc(=O)[nH]c2)cc1OCC,4.91
18,NS(=O)(=O)c1ccc(CCNC(=O)Cc2ccc(S(=O)(=O)N3CCCC3)s2)cc1,14.9
19,OCC1(Cc2ccc(Cl)cc2)CCN(CCCc2ccccc2)CC1,-83.6
20,O=C(Nc1ccc(-c2csc(-c3ccccc3)n2)cc1)c1ccccc1Cl,16.9
21,CC(C)CC(=O)Nc1ccc(C(=O)NNC(=O)C(c2ccccc2)c2ccccc2)cc1,12.2
22,CCCOc1cccc(C(=O)NCCNC(=O)c2ccco2)c1,18.6
23,COc1ccc2oc(=N)c(-c3nnc4n3CCCCC4)cc2c1,1.02
24,COc1ccc(Cl)cc1S(=O)(=O)Oc1ccc(NC(C)=O)cc1,-58.8
25,CCN(CC)S(=O)(=O)c1cccc(-c2nnc(SCCOc3ccccc3)o2)c1,12.4
26,O=C(/C=C/c1cccc(Br)c1)NC1CCN(Cc2ccccc2)CC1,-27.7
27,O=C(Cc1ccccc1)N1CCN(C/C=C/c2ccccc2)CC1,-6.02

row,Compound,"hERG current change (%, negative = inhibition) at 1uM [%]"
1,Cc1c(C(=O)N(CCc2ccccc2)Cc2ccccc2)cccc1[N+](=O)[O-],12.7
2,[O-]/C(=C(\C(=S)NCc1ccccc1)[n+]1ccccc1)c1ccc(Cl)s1,0.527
3,Cc1ccc(N(CC(=O)NC(C)(C)C)C(=O)CNC(=O)c2cccs2)cc1,7.4
4,CCOc1ccc(-n2c(-c3ccc(Cl)cc3)c[n+]3c2SCC3)cc1.[Br-],-60.8
5,O=C(O)C(C(O)c1ccc([N+](=O)[O-])cc1)[n+]1ccccc1.[Br-] (stereo not drawn),18.1
6,CN1CCC(=NNC(=O)c2ccc(N(Cc3ccccc3Cl)S(C)(=O)=O)cc2)CC1,6.54
7,CS(=O)(=O)O.c1ccc(-c2ccc3c(c2)c2c4n3CCN=C4CCC2)cc1,2.12
8,Cc1c(C(=O)N2CCN(c3ccc(F)cc3)CC2)sc2nc(-c3ccccc3)cn12,-2.42
9,Cc1ccc(C)c(NC(=O)COC(=O)CNC(=O)c2ccccc2Cl)c1,9.98
10,Cc1nc(N2CCN(C(=O)COc3ccccc3)CC2)c2c(C)c(C)sc2n1.Cl,-29.3
11,CC1(C)CN(c2ccc(C(=O)c3ccccc3)cc2)C1=O,6.95
12,Cc1nc2ccccc2c(=O)n1NC(=O)/C=C/c1ccccc1,-0.535
13,S=C(Nc1ccccc1Cl)N1CCC(c2ccccc2)C1 (stereo not drawn),-6.92
14,C=CCn1cc(CN2CCC(C(=O)Nc3cccc(-c4cccc(Cl)c4)c3)CC2)c(C)n1,-30
15,COc1cccc(-n2c(SCC(=O)NCCc3ccccc3)nnc2-c2ccoc2C)c1,-50.4
16,CCOC(=O)C1CCN(C(C)C(=O)c2c(C)[nH]c3cc(C)ccc23)CC1 (stereo not drawn),-66.9
17,CC(Cc1ccccc1Sc1ccccc1O)N(C)C.Cl (stereo not drawn),3.67
18,O=C(CCc1nnc(-c2ccccc2)o1)NCc1cc(F)ccc1F,0.576
19,CCN(CC(=O)NCc1ccc(Cl)cc1)C(=O)/C=C/c1ccc(C#N)cc1,-52.1
20,Cc1ccc(C(=O)N/C(=C/c2ccc(-c3ccc(Br)cc3)o2)C(=O)NC2CCS(=O)(=O)C2)cc1 (stereo not drawn),3.65
21,CCN(CC)CCSc1nc2ccccc2n1Cc1ccccc1.Cl,-79
22,O=C1CC2(CCN(C(=O)c3ccc(Cl)cc3)CC2)Oc2ccccc21,-63.7
23,Cc1ccccc1NC(=O)CN1CCN(C(=O)c2ccco2)CC1,5.5
24,CC(C)CC(=O)Nc1cc2nn(-c3ccccc3)nc2cc1Cl,-0.947
25,Br.CCCCn1c(=N)n(CC(=O)c2ccc(OC)cc2)c2ccccc21,-62.2
26,O=S(=O)(NCCc1ccncc1)c1cc(Br)ccc1F,2.96
27,O=C(CN1C(=O)NC2(CCCC2)C1=O)Nc1ccc(Cl)c(C(F)(F)F)c1,9.87
